Targets with a hit are over-represented here; the source holds about 8,800 in all. About 0.5% of all pairs of compound and target were hits. A number with no mark means an inactive call.
Experiments:
Assay in all cases: log2 fold change, soluble protein after heating vs DMSO (PISA); higher = thermal stabilisation; K562 lysate, 10 uM; active = over 0.2 and 3.5 SD of the protein, either way, in both replicates (recomputed)
nilotinib = compound: Cc1cn(-c2cc(NC(=O)c3ccc(C)c(Nc4nccc(-c5cccnc5)n4)c3)cc(C(F)(F)F)c2)cn1 [nilotinib]
Summary of the method: (§1)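 Following dounce homogenisation of K562 pellets in PBS pH 7.4 with 1 mM MgCl2, crude extract at 1 mg/mL protein was incubated for 30 min with 10 μM compound. Aliquots were then heated for 3 min over 48°C-58°C and pooled, NP-40 was added to 0.5% at 4°C, and soluble protein was recovered as the supernatant at 21,000xg for 90 min. Channel-sum-equalised TMTpro 16plex LC-MS/MS quantified this protein. Each value, from duplicates, is a log-two fold change in thermal stability relative to solvent controls.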

[1] = compound: Cc1nc(Nc2n[nH]c3c2CN(C(=O)N[C@H](CN(C)C)c2ccccc2)C3(C)C)c2sccc2n1
Summary of the method: as §1

dasatinib = compound: Cc1nc(Nc2ncc(C(=O)Nc3c(C)cccc3Cl)s2)cc(N2CCN(CCO)CC2)n1 [dasatinib]
Summary of the method: as §1

[2] = compound: Cc1ncc(-c2ccnc(Nc3ccc(S(C)(=O)=O)cc3)n2)n1C(C)C
Summary of the method: as §1

[3] = compound: Cn1cc(-c2ccc3c(c2)CCN3C(=O)Cc2cccc(C(F)(F)F)c2)c2c(N)ncnc21
Summary of the method: as §1

quisinostat = compound: Cn1cc(CNCC2CCN(c3ncc(C(=O)NO)cn3)CC2)c2ccccc21 [quisinostat]
Summary of the method: as §1

tipifarnib = compound: Cn1cncc1[C@@](N)(c1ccc(Cl)cc1)c1ccc2c(c1)c(-c1cccc(Cl)c1)cc(=O)n2C [tipifarnib]
Summary of the method: as §1

[4] = compound: NC(=O)Nc1cc(-c2cccc(F)c2)sc1C(=O)N[C@H]1CCCNC1
Summary of the method: as §1

[5] = compound: NC(=O)c1cnc(N[C@@H]2CCCC[C@@H]2N)nc1Nc1cccc(-n2nccn2)c1
Summary of the method: as §1

[6] = compound: NC1(c2ccc(-c3nc4ccn5c(=O)[nH]nc5c4cc3-c3ccccc3)cc2)CCC1
Summary of the method: as §1

[7] = compound: NCC(=O)Nc1ccc(-n2nc(C(F)(F)F)cc2-c2ccc3c(ccc4ccccc43)c2)cc1
Summary of the method: as §1

silmitasertib = compound: O=C(O)c1ccc2c(c1)nc(Nc1cccc(Cl)c1)c1ccncc12 [silmitasertib]
Summary of the method: as §1

[8] = compound: O=C1NC(=O)C(c2cnc3ccccn23)=C1c1cn2c3c(cc(F)cc13)CN(C(=O)N1CCCCC1)CC2
Summary of the method: as §1

entospletinib = compound: c1cn2cc(-c3ccc4cn[nH]c4c3)nc(Nc3ccc(N4CCOCC4)cc3)c2n1 [entospletinib]
Summary of the method: as §1

vorinostat = compound: O=C(CCCCCCC(=O)Nc1ccccc1)NO [vorinostat]
Summary of the method: as §1

UniProt Q8NE18, sequence (Q8NE18 whole entry, looked up): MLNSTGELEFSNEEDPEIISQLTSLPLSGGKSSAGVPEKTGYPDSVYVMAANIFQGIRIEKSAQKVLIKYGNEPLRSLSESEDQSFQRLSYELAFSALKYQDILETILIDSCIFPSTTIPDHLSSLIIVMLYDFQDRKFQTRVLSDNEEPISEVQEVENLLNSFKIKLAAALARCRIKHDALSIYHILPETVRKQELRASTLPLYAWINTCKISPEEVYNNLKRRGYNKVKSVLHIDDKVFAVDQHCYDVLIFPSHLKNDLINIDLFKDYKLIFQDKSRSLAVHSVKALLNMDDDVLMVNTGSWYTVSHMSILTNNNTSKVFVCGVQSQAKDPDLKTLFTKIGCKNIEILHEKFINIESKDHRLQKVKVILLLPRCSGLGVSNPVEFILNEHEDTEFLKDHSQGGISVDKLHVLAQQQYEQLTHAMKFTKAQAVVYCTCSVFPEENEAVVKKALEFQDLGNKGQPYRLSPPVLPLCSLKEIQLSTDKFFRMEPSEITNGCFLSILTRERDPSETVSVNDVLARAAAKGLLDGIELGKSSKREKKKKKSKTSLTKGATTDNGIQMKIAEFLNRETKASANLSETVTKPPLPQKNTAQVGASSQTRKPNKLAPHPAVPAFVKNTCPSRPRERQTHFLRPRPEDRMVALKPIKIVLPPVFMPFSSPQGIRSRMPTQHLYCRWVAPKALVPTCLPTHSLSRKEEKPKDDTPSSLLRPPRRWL
UniProt O95644, sequence (O95644 whole entry, looked up): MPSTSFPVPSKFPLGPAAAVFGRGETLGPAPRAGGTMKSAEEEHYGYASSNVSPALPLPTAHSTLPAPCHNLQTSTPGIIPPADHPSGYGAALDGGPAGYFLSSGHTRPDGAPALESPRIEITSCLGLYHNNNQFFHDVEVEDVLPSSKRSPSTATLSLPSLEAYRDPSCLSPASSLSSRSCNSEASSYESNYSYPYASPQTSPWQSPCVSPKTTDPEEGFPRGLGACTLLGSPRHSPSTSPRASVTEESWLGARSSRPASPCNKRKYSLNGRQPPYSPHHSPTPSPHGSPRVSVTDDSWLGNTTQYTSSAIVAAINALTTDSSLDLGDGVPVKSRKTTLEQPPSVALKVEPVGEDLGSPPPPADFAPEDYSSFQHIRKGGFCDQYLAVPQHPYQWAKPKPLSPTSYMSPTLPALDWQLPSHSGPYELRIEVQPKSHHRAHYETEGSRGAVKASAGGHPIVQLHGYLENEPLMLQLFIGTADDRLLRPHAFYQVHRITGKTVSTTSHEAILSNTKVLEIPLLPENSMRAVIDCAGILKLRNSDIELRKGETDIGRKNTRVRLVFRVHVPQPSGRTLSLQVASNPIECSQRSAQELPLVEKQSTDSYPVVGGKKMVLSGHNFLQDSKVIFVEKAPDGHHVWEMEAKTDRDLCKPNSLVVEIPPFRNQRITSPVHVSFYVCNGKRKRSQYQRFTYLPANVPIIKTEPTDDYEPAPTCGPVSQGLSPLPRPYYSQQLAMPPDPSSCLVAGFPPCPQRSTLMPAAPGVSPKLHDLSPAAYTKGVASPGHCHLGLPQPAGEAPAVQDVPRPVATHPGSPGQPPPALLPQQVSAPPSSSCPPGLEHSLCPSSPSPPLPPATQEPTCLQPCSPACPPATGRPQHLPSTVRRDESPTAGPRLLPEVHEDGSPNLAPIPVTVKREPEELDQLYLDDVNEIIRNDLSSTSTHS
UniProt P04150, sequence (P04150 whole entry, looked up): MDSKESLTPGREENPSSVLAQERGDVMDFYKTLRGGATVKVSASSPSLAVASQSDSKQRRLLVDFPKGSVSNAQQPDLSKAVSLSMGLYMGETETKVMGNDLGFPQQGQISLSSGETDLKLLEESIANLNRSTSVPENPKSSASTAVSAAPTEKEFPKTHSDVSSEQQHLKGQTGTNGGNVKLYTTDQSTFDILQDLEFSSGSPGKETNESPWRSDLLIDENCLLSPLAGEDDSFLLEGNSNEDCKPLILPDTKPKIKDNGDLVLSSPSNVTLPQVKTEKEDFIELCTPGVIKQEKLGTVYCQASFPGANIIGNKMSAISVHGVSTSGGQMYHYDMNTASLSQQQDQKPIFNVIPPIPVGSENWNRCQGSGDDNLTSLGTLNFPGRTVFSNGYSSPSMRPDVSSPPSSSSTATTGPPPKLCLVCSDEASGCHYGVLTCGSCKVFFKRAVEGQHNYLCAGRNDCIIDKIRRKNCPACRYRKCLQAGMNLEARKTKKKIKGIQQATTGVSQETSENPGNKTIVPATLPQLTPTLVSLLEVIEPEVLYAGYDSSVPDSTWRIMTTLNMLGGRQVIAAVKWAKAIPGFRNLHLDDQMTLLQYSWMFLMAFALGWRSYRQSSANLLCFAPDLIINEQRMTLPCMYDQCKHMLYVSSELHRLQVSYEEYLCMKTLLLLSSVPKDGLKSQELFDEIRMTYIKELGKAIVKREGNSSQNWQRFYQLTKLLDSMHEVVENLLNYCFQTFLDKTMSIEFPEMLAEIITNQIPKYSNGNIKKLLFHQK
UniProt P10244, sequence (P10244 whole entry, looked up): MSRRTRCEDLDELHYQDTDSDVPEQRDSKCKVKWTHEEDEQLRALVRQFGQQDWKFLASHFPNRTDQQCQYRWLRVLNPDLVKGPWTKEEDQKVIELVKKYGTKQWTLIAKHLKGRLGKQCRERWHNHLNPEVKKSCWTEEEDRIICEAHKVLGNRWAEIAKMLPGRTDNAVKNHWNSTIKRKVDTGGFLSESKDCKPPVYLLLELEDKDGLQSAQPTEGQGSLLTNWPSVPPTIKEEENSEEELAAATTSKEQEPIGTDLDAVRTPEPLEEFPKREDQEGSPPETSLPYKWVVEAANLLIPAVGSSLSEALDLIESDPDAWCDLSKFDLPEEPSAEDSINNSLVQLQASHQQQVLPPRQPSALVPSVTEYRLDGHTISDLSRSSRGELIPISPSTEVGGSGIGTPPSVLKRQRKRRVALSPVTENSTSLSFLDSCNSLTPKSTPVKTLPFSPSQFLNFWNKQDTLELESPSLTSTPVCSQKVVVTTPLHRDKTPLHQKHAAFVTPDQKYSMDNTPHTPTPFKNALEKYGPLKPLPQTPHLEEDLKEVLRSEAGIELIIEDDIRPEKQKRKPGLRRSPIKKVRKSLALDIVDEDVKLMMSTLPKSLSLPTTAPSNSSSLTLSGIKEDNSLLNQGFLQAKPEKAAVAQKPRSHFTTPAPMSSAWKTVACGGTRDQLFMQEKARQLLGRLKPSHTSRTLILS

Target	log2 fold change (nilotinib)	log2 fold change [1]	log2 fold change (dasatinib)	log2 fold change [2]	log2 fold change [3]	log2 fold change (quisinostat)	log2 fold change (tipifarnib)	log2 fold change [4]	log2 fold change [5]	log2 fold change [6]	log2 fold change [7]	log2 fold change (silmitasertib)	log2 fold change [8]	log2 fold change (entospletinib)	log2 fold change (vorinostat)
NR3C1 isoform 3 (UniProt P04150)	-0.021	-0.069	-0.042	0.044	-0.014	-0.032	-0.038	0.035	0.03	-0.021	-0.124	0.05	0.046	-0.064	
MYBL2 (UniProt P10244)			-0.055		-0.012	-0.071		-0.021		-0.015	-0.03	0.003	0.008	0.025	-0.333 (active)
NSUN7 (UniProt Q8NE18)						-0.573 (active)		0.01	0.009	-0.031	0.241	0.005	-0.108	-0.042	-0.003
NFATC1 (UniProt O95644)	-0.048	-0.055	0.014	0.014	0.037	-0.097	0.006	0.042	-0.002	-0.058	0.014	0.07	0.033	-0.047	-0.364 (active)

From the supplement of paper PMC10849652
